Bioassay records as filed in PubChem.
Sampled rows, rich in hits. Any-hit rate of the full collection: about 2.5%.
Cruzain noTriton – blocks cruzain activity in detergent-free assay; P25779; purified cruzain, Z-FR-AMC fluorescence, no detergent; Potency, µM, without a hit: max response, negative = inhibition, hits mostly inhibitors; 200,000 compounds, 2.3% hits; AID 1476;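 also: plate controls were enzyme without inhibitor for no effect and buffer without enzyme for full effect; nearly all actives have a fitted effect of over 40% in size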
Target sequence (P25779 123-467 limits assumed): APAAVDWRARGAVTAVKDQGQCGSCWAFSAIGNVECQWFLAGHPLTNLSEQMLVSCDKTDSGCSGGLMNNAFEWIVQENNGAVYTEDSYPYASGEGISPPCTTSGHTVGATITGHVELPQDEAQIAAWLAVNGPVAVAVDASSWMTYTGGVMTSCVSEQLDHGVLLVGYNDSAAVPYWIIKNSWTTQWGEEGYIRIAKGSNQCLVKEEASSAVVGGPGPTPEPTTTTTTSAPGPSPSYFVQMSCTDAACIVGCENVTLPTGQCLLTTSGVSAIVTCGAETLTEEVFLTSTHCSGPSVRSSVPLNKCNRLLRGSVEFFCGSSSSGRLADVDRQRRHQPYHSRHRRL
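Detergent-free condition (0.00005% Triton X-100) in acetate buffer pH 5.5 with DTT. 1.5 nM enzyme and compound were pre-mixed 15 min, then 2 uM Z-FR-AMC substrate added; reaction progress from fluorescence change between first and third reads (60 s).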
Cruzain inh Det – blocks cruzain activity in presence of Triton detergent | P25779 | purified cruzain, Z-FR-AMC fluorescence, 0.01% Triton | Potency, µM, inactives show max response, negative = inhibition, actives largely listed as inhibitors | 200,000 compounds, 0.43% hits;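 also: plate controls were neutral wells for no effect and buffer without enzyme for full effect; nearly all actives have a fitted effect of over 40% in size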
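Compounds were screened in titration against cruzain (1.5 nM) with 0.01% Triton X-100 to counter colloidal aggregation. Activity was the AMC fluorescence increase over 60 s after adding 2 uM Z-FR-AMC at pH 5.5.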
Numbers without * were called inactive; ? = inconclusive. Calls follow the shape of the dose curve; as a rule, active = well fitted curve in the direction sought with a large enough effect; inconclusive = small, poorly fitted or top-dose-only effect, or another doubt; inactive = no such curve, though single readings can be large; an effect the other way counts as inactive or inconclusive. Potency is read from the fitted curve at half-maximal effect.

SMILES | Cruzain noTriton | Cruzain inh Det
CCOC(=O)Cn1c(=O)cc(C(F)(F)C(F)(F)F)c2c(C)nn(CC)c21 | ? | -3%
Cc1ccc(NC(=O)c2oc3ccccc3c2NC(=O)c2cc3ccccc3o2)cc1 | ? | 0%
COc1ccc(C(=O)c2cn(CC(=O)Nc3cc(C)ccc3C)c3nc(C)ccc3c2=O)cc1 | 4% | 0%
O=C1c2ccccc2C(=O)N1c1cccc(-c2csc(Nc3ccc4c(c3)OCO4)n2)c1 | 5µM* | 0%
COc1ccc(C2c3[nH]c4ccccc4c3CCN2C(=O)CCC2CCCC2)cc1 (centres undefined) | 16µM* | 4%
COc1cccc(C(=O)NC(Cc2ccccc2)c2ccc3c(c2)OCCCO3)c1 (centres undefined) | ? | -2%
CCOc1ccccc1Nc1nc(-c2sc(NC(=O)c3ccc([N+](=O)[O-])cc3)nc2C)cs1 | 6.3µM* | 1%
O=C(O)C[C@H](NC(=O)CP(=O)(O)O)C(=O)O.[NH-][C@@H]1CCCC[C@@H]1[NH-].[Pt] | 6% | 7%
CC(C)(C)OC(=O)N[C@@H](Cc1ccccc1)c1nnc(S(=O)(=O)Cc2cccc(F)c2)o1 | 20µM* | 13µM*
COc1ccc(C2c3[nH]c4ccc(OC)cc4c3CCN2C(=O)Nc2ccccc2)cc1 (centres undefined) | 25µM* | -6%
Cc1cc(C)c(NC(=O)COC(=O)/C=C/c2cccc(C(F)(F)F)c2)c(C)c1 | 0% | -6%
CSc1ccc(Cn2nnc(C(=O)Nc3ccc(C)c(C)c3)c2N)cc1 | 25µM* | 5%
O=C(Nc1nc(C2C3CC4CC(C3)CC2C4)cs1)c1cc2cc([N+](=O)[O-])ccc2oc1=O (centres undefined) | 25µM* | -2%
O=C(NC1CCCC1)C(c1ccsc1)N(C(=O)Cc1cccs1)c1ccccc1 (centres undefined) | 10µM* | 10%
Cc1cccc(OCc2nnc(SCC(=O)Nc3ccc(C)cc3C)o2)c1 | 6% | -2%
CCc1cc2c(=O)c(-c3cnn(-c4ccccc4)c3)c(C)oc2cc1OCC(=O)Nc1cccc(C)c1 | ? | -2%
COc1cc2c(cc1NC(=O)COc1ccc(Cl)cc1)oc1ccccc12 | -1% | -2%
Cc1nc(N/N=C/c2ccccc2)nc(N(C)c2ccccc2)c1[N+](=O)[O-] | 16µM* | -1%
CCCSc1oc(-c2ccco2)nc1S(=O)(=O)c1ccc(Cl)cc1 | 1% | -26%
CCOC(=O)c1c(C)[nH]c(C)c1S(=O)(=O)N1CCC(C(=O)NCc2ccccc2Cl)CC1 | 3% | -7%
Cc1ccc(NC(=O)Cn2nnc(C(=O)NCc3cccs3)c2N)cc1 | ? | 1%
O=C(N/N=C/c1ccccc1Cl)c1n[nH]c2c1CCCC2 | 25µM* | 0%
CO[C@@H]1c2cc(F)ccc2/C(=C\CCOC(=O)C/C=C/c2ccccc2)[C@H]1C | 6% | 0%
COc1ccc(-c2ccc(C#N)c(SCC(=O)Nc3sc4c(c3C#N)CCC4)n2)cc1 | 13µM* | -11%
CS(=O)(=O)c1ccc2nc(NC(=O)Nc3cccc(Cl)c3)sc2c1 | ? | -2%
SMILES | Cruzain noTriton | Cruzain inh Det
Cc1ccnc(NC(=S)NC(=O)/C=C/c2ccccc2)c1 | ? | -4%
CCOC(=O)c1ccc(NC(=O)c2cc3c(n(-c4ccc(C)cc4)c2=O)CC(C)(C)CC3=O)cc1 | 7% | 0%
COc1ccc(Cn2c(O)c(C=Nc3ccc(O)cc3)c3ccccc3c2=O)cc1 | 25µM* | -3%
COc1ccc2nc(NC(=O)c3ccc(-c4cccc([N+](=O)[O-])c4)o3)sc2c1 | 13µM* | 1%
Brc1csc(CN2CCc3nc(Nc4ccccc4)ncc3C2)c1 | ? | -9%
Cc1sc2nc(SCc3nc(-c4ccccc4)no3)n(-c3ccccc3)c(=O)c2c1C | 25µM* | -3%
CC1CCc2c(sc(NC(=O)CSc3nc4c(c(C(F)(F)F)n3)CCc3ccccc3-4)c2C(N)=O)C1 (centres undefined) | 10µM* | -2%
COc1ccc(N=Cc2c(O)n(-c3cccc(C)n3)c(=O)c3ccccc23)cc1 | ? | -9%
COc1ccc(/C=C\C(=O)Oc2cccc(/C=N/NC(=O)Cc3ccc(OC)c(OC)c3)c2)cc1 | 11% | -10%
O=C(N=Nc1c(O)n(Cc2ccccc2)c2ccccc12)c1cc2ccccc2cc1O | 7.9µM* | -8%
N#C/C(C(=O)Oc1ccccc1)=C1/Nc2ccccc2-c2ccccc21 | 13µM* | 2%
Cn1c(=O)c2c(nc(N/N=C/c3ccc(OC(=O)c4ccco4)cc3)n2Cc2ccccc2Cl)n(C)c1=O | 32µM* | ?
COc1ccccc1NC(=O)C1=C(C)Nc2nnnn2C1c1cc(Br)c(O)c(OC)c1 (centres undefined) | 12% | -3%
CC(=O)c1ccc(OCC(=O)c2cc(C)n(-c3ccc4c(c3)OCO4)c2C)cc1 | -9% | -4%
CC(=O)N1CCc2cc(S(=O)(=O)NC(Cc3ccccc3)C(=O)Nc3cccc(C)c3)ccc21 (centres undefined) | -22% | -2%
COc1ccc(/C=N/NC(N)=S)cc1OC(=O)c1ccccc1 | ? | -28%
COc1ccc(C2CC(=O)N3CN(c4ccccc4F)CSC3=C2C#N)cc1OC (centres undefined) | 2% | 1%
CC[C@H]1C(c2cccc(Cl)c2)=NN(c2ccccc2)[C@@H]1CO | -11% | 1%
CCCCOc1ccc(C(=O)Nc2cccc(-c3nc4cccnc4s3)c2)cc1 | 7% | -4%
CCCCOC(=O)/C(C#N)=C\c1ccc(-c2ccc(Cl)cc2)o1 | 0% | 2%
COc1ccc(-c2cc(C(F)(F)F)nc(SCC(=O)NCCc3ccc(OC)c(OC)c3)n2)cc1 | -16% | -3%
O=c1oc2ccccc2cc1-c1nc(-c2cccc(Cl)c2)cs1 | -1% | 0%
Cc1cccc(C2=NN(c3ccccc3)[C@H](CO)[C@H]2c2ccccc2)c1 | ? | -1%
O=C(OCc1nc2scc(-c3ccccc3)c2c(=O)[nH]1)c1cc(Cl)ccc1[N+](=O)[O-] | 32µM* | -4%
O=c1c(-c2cccs2)nc2cncnc2n1Cc1ccc(F)cc1 | -12% | 1%
SMILES | Cruzain noTriton | Cruzain inh Det
CC(=O)Oc1cc2oc(=O)c3c(c2cc1Cl)CCC3 | 26% | -6%
CCCC[C@@H](C=O)NC(=O)[C@H](CC(C)C)NC(=O)[C@H](CC(C)C)NC(C)=O | 0.0032µM* | ?
Cc1[nH]n(C(N)=S)c(=O)c1C(c1ccccc1)C(C#N)C#N (centres undefined) | 20% | 1%
Cc1nc2c(ccc3nc(NC(=O)c4ccc5c(c4)OCCO5)sc32)s1 | 2% | 14µM*
COCCCNC(=O)c1c(NC(=O)c2cc(=O)c3ccccc3o2)sc2c1CCCC2 | -6% | 0%
NC(N)=N/N=C/c1ccccc1 | -6% | -4%
Cc1cccc(C)c1-n1c(C)cc(/C=N\Nc2ccc([N+](=O)[O-])cn2)c1C | 16µM* | -4%
COc1ccccc1Cc1nc2ccccc2nc1SCC(=O)Nc1c(C)cccc1C | -9% | 2%
COc1cccc(C(=O)N/N=C/c2ccc(Oc3ccc([N+](=O)[O-])cn3)c(OC)c2)c1 | -5% | -1%
COc1ccc(/C=N/Nc2nc(-c3cccc(S(=O)(=O)N4CCCC4)c3)cs2)cc1OC | -29% | -16%
CC(NC(=O)CSc1nc2c(c(C(F)(F)F)n1)CCc1ccccc1-2)c1ccccc1 (centres undefined) | -7% | -8%
O=[N+]([O-])c1cc(-n2cnnn2)ccc1N1CCC(Cc2ccccc2)CC1 | 25µM* | -5%
Cc1ccc(Cl)cc1N1CCN(S(=O)(=O)c2cccc(S(=O)(=O)N3CCCC3)c2)CC1 | ? | 3%
O=C(N/N=C\c1ccc2c(c1)OCO2)c1ccco1 | 0% | -8%
CCOC(=O)C1=C(C)C(c2ccccc2O)NC(=O)N1 (centres undefined) | 5% | 5%
Cc1ccc2c(c1)c(=O)c(C(=O)c1ccncc1)cn2CC(=O)Nc1ccc(C(C)C)cc1 | -6% | -4%
